Experimental data published in PubChem BioAssay AID449762 (Southern Research Specialized Biocontainment Screening …, 2010).
The campaign covered roughly 330,000 compounds. About 1,900 (0.58%) were called active. Not shown: some 4% with an inconclusive outcome. Cut-off read from the data, not from the text of the source: inconclusive = inhibition above about 70% without an active follow-up result; inactive = below that. Only a sample is shown. Results with a measured potency or affinity are listed apart.

Test: M. tuberculosis growth inhibition, HTS (AID 449762);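 note: bacterial growth assessed after seven days of incubation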
Details: M. tuberculosis H37Rv growth inhibition, 7H9 media; at 25 µM; stronger effect = higher value

Structure (SMILES) | inhibition
CCCCCC(=O)Nc1cccc(C2=NOC3(C2)C[C@@H](C(N)=O)N(C(=O)c2ccc(Cl)cc2)C3)c1 (some centres not stated) | -9.42% (inactive)
CCOc1ccc2nc(NC(=O)C3CCCN(S(=O)(=O)c4cccs4)C3)sc2c1 (configuration not stated) | 58.9% (inactive)
COc1ccc2nc(NC(=O)C3CCN(S(=O)(=O)c4cccs4)CC3)sc2c1 | -5.35% (inactive)
O=C(NCC1CCCN1S(=O)(=O)c1cccs1)C(=O)Nc1cccc(F)c1 (configuration not stated) | -3.47% (inactive)
CC(C)Cc1nc(SCC(=O)N2CCCC2)c2c(=O)n(C)c(=O)n(C)c2n1 | 5.69% (inactive)
CC(=O)NCc1cc(-c2ccc(Cl)cc2)no1 | -6.41% (inactive)
O=S(=O)(NCc1cc(-c2ccc(Cl)cc2)no1)c1ccc(Cl)cc1 | -3.48% (inactive)
COc1ccc(C2CC(C)=NN2C=O)cc1OC (configuration not stated) | -23.4% (inactive)
C=CCC1(CC=C)CCCN1C(=O)c1cc(COc2ccc(F)c(F)c2)on1 | 11.7% (inactive)
O=C(c1cc(COc2ccc(-n3cncn3)cc2)on1)N1CCCC1 | 2.05% (inactive)
COc1ccccc1C1=NOC(C)(c2nnc(Cc3ccccc3)o2)C1 (configuration not stated) | -2.16% (inactive)
Cc1ccc2oc(=O)c3cnn(CC(=O)N(CCN(C)C)Cc4ccco4)c3c2c1 | -9.56% (inactive)
Cn1c(SCC(=O)NCC2CCCO2)ncc(C(=O)Nc2ccccc2)c1=O (configuration not stated) | 54.1% (inactive)
Cn1c(SCC(=O)NCC2CCCO2)ncc(C(=O)Nc2ccc(F)cc2)c1=O (configuration not stated) | 67.5% (inactive)
COC(=O)c1ccc2c(=O)[nH]c(CCl)nc2c1 | 37.7% (inactive)
COC(=O)c1ccc2c(=O)[nH]c(CSc3nc(-c4ccc(F)cc4)cs3)nc2c1 | -1.24% (inactive)
COc1cc(-c2nc3c[n+](CC(=O)c4ccccc4)ccc3n2C)cc(OC)c1OC | 3.76% (inactive)
COc1cc(OC)c(-c2nc3c[n+](CC(=O)c4ccccc4)ccc3n2C)cc1OC | -1.07% (inactive)
Cc1ccc(-c2nc3ncccn3c2Nc2ccc3c(c2)OCCO3)o1 | 3.72% (inactive)

Structure (SMILES) | inhibition
Cc1ccc(-c2nc3ncccn3c2Nc2ccc3c(c2)OCO3)o1 | 3.61% (inactive)
CCOc1ccc(NS(=O)(=O)c2cc(C(=O)N3CCCC3)ccc2Cl)cc1 | 5.65% (inactive)
Cc1ccc(NC(=O)c2ccc(OCC3CCCO3)cc2)nc1 (configuration not stated) | 16.9% (inactive)
Oc1ccc(C[C@@H]2CNCCN2CC2CCCCC2)cc1 | -3.4% (inactive)
Oc1ccc(C[C@H]2CNCCN2CC2CCCCC2)cc1 | 7.27% (inactive)
CCOC(=O)c1cc(-c2ccc3c(c2)OCCO3)n[nH]1 | -1.75% (inactive)
OCCN(CCCn1c(-c2ccncc2)nc2ccccc21)c1nc(CN2CCCCC2)cs1 | -3.74% (inactive)
O=C(NNc1cc(N2CCOCC2)nc(N2CCOCC2)n1)c1ccc(Cl)c(Cl)c1 | -10.6% (inactive)
CC(C)(C)c1ccc(C(=O)NNc2cc(N3CCOCC3)nc(N3CCOCC3)n2)cc1 | 1.03% (inactive)
O=C(CSc1nc2cc(Cl)ccc2o1)N1CCOCC1 | 0.49% (inactive)
CCN1CCN(Cc2ccc(NC(=O)c3cc(NC(=O)c4ccc5n[nH]nc5c4)cc(OC)c3)cc2C(F)(F)F)CC1 | 12.9% (inactive)
CCN1CCN(Cc2ccc(NC(=O)c3cc(NC(=O)c4ccno4)cc(OC)c3)cc2C(F)(F)F)CC1 | 66.3% (inactive)
CC(=O)NCCC(=O)Nc1cccc(S(=O)(=O)N(C)c2ccccc2)c1 | -0.05% (inactive)
Cc1ccccc1OCC(=O)N/N=C/c1ccccn1 | -4.77% (inactive)
O=C(NC1(C(F)(F)F)NC(=O)N(C2CCCCC2)C1=O)C1CC1 (configuration not stated) | -5.69% (inactive)
CCOC(=O)c1c(C)[nH]c(N=Nc2cccc(C)c2)c1C | 15.8% (inactive)
CCOC(=O)c1c(C)[nH]c(N=Nc2cc(C(=O)O)cc(C(=O)O)c2)c1C | -2.43% (inactive)
COc1ccc(N2C(=O)/C(=C/c3cc(C)n(-c4ccc(C)cn4)c3C)C(=O)NC2=S)c(OC)c1 | 3.48% (inactive)
COc1cc(/C=N/OCC(=O)Nc2cc(C)on2)ccc1OCc1ccccc1 | -2.24% (inactive)

Structure (SMILES) | inhibition
COc1ccc(/C=N/OCC(=O)Nc2cc(C)on2)cc1OC | -6.14% (inactive)
CSCC(=O)Nc1cc(C)on1 | 7.76% (inactive)
Cc1cc(NC(=O)C(Cl)(Cl)Cl)no1 | -0.63% (inactive)
CCCn1c(SCC(=O)Nc2ccccc2N2CCOCC2)nc2c1c(=O)n(C)c(=O)n2C | -9.47% (inactive)
CN(CCOc1ccc(Cl)cc1)C(=O)C1CCN(C(=O)c2ccc(F)cc2)CC1 | -0.37% (inactive)
CCC(NC(=O)c1cc(COc2cncc(Cl)c2)on1)c1ccc(C)cc1 (configuration not stated) | 27.5% (inactive)
CCC(NC(=O)c1cc(COc2cncc(Cl)c2)on1)c1ccncc1 (configuration not stated) | 4.32% (inactive)
COc1cccc(NC(=O)CN(C)C(=O)c2ccccc2Sc2ccccc2C#N)c1 | -24% (inactive)
CCOC(=O)c1cc(NC(=O)c2ccccc2)c(=O)n2c1oc1ccccc12 | -3% (inactive)
Oc1c(C(c2ccccn2)N2CCCCC2)cc(Cl)c2cccnc12 (configuration not stated) | 3% (inactive)
Oc1c(C(c2cccs2)N2CCN(c3ccccc3)CC2)ccc2cccnc12 (configuration not stated) | 30.5% (inactive)
COC(=O)Cc1ccc(NC(=S)N2CCC(Cc3ccccc3)CC2)cc1 | 6.07% (inactive)
O=C(C1=C[C@H](c2coc3ccccc3c2=O)C[C@H](OCCCCO)O1)N1CCN(Cc2ccccc2)CC1 | 39.2% (inactive)
CC(CC(=O)Nc1ccc(F)c([N+](=O)[O-])c1)c1ccccc1 (configuration not stated) | -6.24% (inactive)
CC(CC(=O)Nc1cc([N+](=O)[O-])ccc1Cl)c1ccccc1 (configuration not stated) | 3.48% (inactive)
CSCC[C@H](NC(=O)C1CCN(S(=O)(=O)c2ccc(C)cc2)CC1)C(=O)NCC1CCCO1 (some centres not stated) | -8.31% (inactive)
Cc1occc1-c1nnc(SCc2nnc(-c3ccc(Cl)cc3)o2)n1C | -6.71% (inactive)
C[C@@H]1C[C@H]2[C@@H]3CCC4=CC(=O)C=C[C@]4(C)[C@@]3(F)[C@@H](O)C[C@]2(C)[C@H]1C(=O)CO | 18.9% (inactive)
Cc1cccc(C)c1NC(=O)Cn1nnc(-c2ccc(CN3CCC(C)CC3)cc2)n1 | 5.96% (inactive)
